According to the supplement of paper PMC10338343:
± gives the standard deviation.

test system: MILI (PIWIL2) piRISC loaded with piRNA #1 (26 nt); test: pre-steady-state target cleavage rate (min^-1); guide: piRNA #1 5'p-UGAGGUAGUAGGUUGUAUAGUAUCCA; MIWI and MILI are mouse PIWI proteins and EfPiwi is from a freshwater sponge; tags in brackets are library labels; higher = faster piRNA-guided slicing of the target; details: auxiliary factor: 500 nM mouse GTSF1
Outline: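 Cleave-'n-Seq: 1 nM active affinity-purified piRISC with one synthetic guide and 0.1 nM transcribed, DNA-blocked target RNA library were mixed, with or without 500 nM GTSF1 partner protein, in HEPES–potassium acetate buffer at 33 °C for 0–8 or 0–960 min. Uncleaved targets were sequenced and normalised to depth and to weakly complementary targets, three trials were pooled, and k3 was capped at 0.0001 min^-1. The pre-steady-state cleavage rate was fitted […].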

Row | Sequence | pre-steady-state target cleavage rate
1 | GGAGUCGAUACUAUACAACCUUCUACCUCA | 0.00775 ± 0.0022
2 | GGAGACCAUACUAUUCAACCUUCUACCUCA | 0.00695 ± 0.0026
3 | GGAGACCUAUGUAUACAUCCUACUUCCUCA | 0.0795 ± 0.013
4 | GGAGACCUUACAAUACAACCUAGUACCUCA | 0.043 ± 0.013
5 | GGAGACCUAUGAUAUGUUCCUACUACCCCA | < 0.0001
6 | GGAGACCUAUGAUAUGAACCUACCUACCUCA | < 0.0001
7 | GGAGUGGAUAGAUUACAACCUACUACCUCA | 0.0915 ± 0.01
8 | GGAGACCUAUGUAUACAACCUACUUCCUCA | 0.0381 ± 0.0071
9 | GGAGACCUAACUAUAGAACCUACUACGUCA | 0.0322 ± 0.01
10 | GGAGACCUAUGAAAACAACCUACUUCCUCA | 0.00368 ± 0.002
11 | GGAGACCUAACUUAUCAACCUACUACCUCA | 0.0153 ± 0.0078
12 | GGAGACCUUACUAUACAUCCUACAACCUCA | 0.214 ± 0.019
13 | GGAGACCUAUCAAUACAACCUACUACCUCA | 0.0355 ± 0.0083
14 | GGAGACCUAACUAUACAACCUACUGACCUCA | 0.163 ± 0.04
15 | GGAGACCUAAGUAUUCAACCUACUACCUCA | 0.0617 ± 0.0092
16 | GGAGACCUAUGUAUACAACCUACUACCUAA | 0.0593 ± 0.0072
17 | GGAGACCUAUGAAUACAACCUGCUACCUCA | 0.00274 ± 0.0027
18 | GGAGAGGAUACUUUACUACCUACUACCUCA | 0.161 ± 0.011
19 | GGAGACCUUACUAUUCUACCUACUACCUCA | 0.124 ± 0.0096
20 | GGAGACCAAACUAUAGAACCUACUACCUCA | 0.13 ± 0.028

Row | Sequence | pre-steady-state target cleavage rate
21 | GGAGACCUUACUAUACAAGCAACUACCUCA | 0.0104 ± 0.0031
22 | GGAGACCUAACUGUACAACCUACUACCUCA | 0.0814 ± 0.024
23 | GGAGACCAUACUAUACAACGUACUACGUCA | 0.0148 ± 0.0053
24 | GGAGACCUAUGAUAACAACCUACUUACCUCA | 0.00599 ± 0.0021
25 | GGAGACCUAUGUAUUCAACGUACUACCUCA | 0.00676 ± 0.0018
26 | GGAGACCUUACUAUACAACCUACCACCUCA | 0.118 ± 0.015
27 | GGAGACCUAACUAAAGAACCUACUACCUCA | 0.0693 ± 0.013
28 | GGAGACCUUAGUAUACAACCUACUUCCUCA | 0.0515 ± 0.014
29 | GGAGACCUAUGAAUACAUCCUACUUCCUCA | 0.00892 ± 0.0025
30 | GGAGACCUAUGAAUACAUCCUACUACCUCA | 0.012 ± 0.0031
31 | GGAGACCUUUCUAUACAACCUACUACGUCA | 0.0394 ± 0.0068
32 | GGAGACGAUACUUUACAACCUACUACCACA | 0.2 ± 0.025
33 | GGAGUGGAUACAAUACAACCUACUACCACA | 0.111 ± 0.0093
34 | GGAGACCUAUGUAUACAUCCUACUACCUGA | 0.0651 ± 0.017
35 | GGAGACCAUACUAUACAACCUACAUGCUCA | 0.134 ± 0.028
36 | GGAGACCAUACUAUACAACCUGCUACCUCA | 0.0337 ± 0.0076
37 | GGAGACCUAUGUAUACAACCUAGAUCCUCA | 0.00265 ± 0.0026
38 | GGAGACCUAACAAUACAACCUACUACCUGA | 0.0637 ± 0.022
39 | GGAGACCUAUGAAUACAACCUACUACCGUCA | 0.00898 ± 0.0024
40 | GGAGACCUAUGUAUACAAGCUUCUACCUCA | 0.0107 ± 0.0027
